Experimental findings from PubChem BioAssay AID1053115 (Broad Institute, 2014) are described below.

Entries with a potency or affinity are not part of this list. Active and inactive are the calls of the source.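 Rule for the calls: active = cytotoxic compounds whose fitted half-maximal concentration is at most twice the top valid tested dose; inconclusive = flat curve showing 30 to 70% signal loss, or poor fit; inactive = the rest.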

The assay is described as follows: viability loss in A549 lung cells – cell-based, 24 h, CellTiter-Glo luminescence, cherry-picks, cytotoxicity control, dose response (AID 1053115). To be noted: CellTiter-Glo ATP luminescence; series mostly up to 30 µM.
Turning to `C[C@H](O)C#Cc1ccc2c(c1)O[C@H](CN(C)Cc1ccccc1)[C@H](C)CN([C@@H](C)CO)S2(=O)=O`, the call was inactive. To `C[C@H](O)C#Cc1ccc2c(c1)O[C@@H](CN(C)Cc1ccccc1)[C@H](C)CN([C@H](C)CO)S2(=O)=O` belongs “inactive”. To `COc1ccccc1CN1CC[C@@H]2[C@@H](CO)Nc3ccc(-c4ccc(C(=O)N(C)C)cc4)cc3[C@@H]21` belongs “inactive”. As to `C[C@H](O)C#Cc1ccc2c(c1)O[C@@H](CN(C)Cc1ccccc1)[C@@H](C)CN([C@H](C)CO)S2(=O)=O`, the call was inactive.

On to `CN1c2ccc(C#Cc3cccnc3)cc2[C@@H]2[C@@H](CCN2C(=O)C2CCC2)[C@H]1CO`, for which the result was inactive. Under `C[C@@H](O)C#Cc1ccc2c(c1)O[C@@H](CN(C)Cc1cccnc1)[C@@H](C)CN([C@@H](C)CO)S2(=O)=O` stands “inactive”. To `CN1c2ccc(C#Cc3cccnc3)cc2[C@@H]2[C@@H](CCN2C(=O)C2CCC2)[C@@H]1CO` belongs “inactive”; to `C[C@H](O)C#Cc1ccc2c(c1)O[C@@H](CN(C)Cc1ccccc1)[C@H](C)CN([C@@H](C)CO)S2(=O)=O`, “inactive”. To `C[C@H](CO)N1C[C@H](C)[C@H](CN(C)Cc2ccccc2)Oc2cc(C#C[C@@H](C)O)ccc2S1(=O)=O` belongs “inactive”; to `CN1CCN(C(=O)c2cc3c(c(-c4cccc(C#CCC5CCCC5)c4)n2)[C@@H](CCO)N(S(=O)C(C)(C)C)C3)CC1` (some centres not stated), “inactive”; to `CCCNC(=O)C[C@H]1CC[C@@H]2[C@@H](COc3ccc(NC(=O)CCC)cc3C(=O)N2C)O1`, “inactive”. Regarding `CO[C@H]1CN(C)C(=O)c2ccc(NC(=O)c3ccc(F)cc3)cc2OC[C@H](C)N(C(=O)c2ccc(F)cc2)C[C@@H]1C`, the outcome was inactive. Take `C[C@H](O)C#Cc1ccc2c(c1)O[C@H](CN(C)Cc1ccccc1)[C@H](C)CN([C@H](C)CO)S2(=O)=O`: the compound was called inactive. Under `Cc1ccc(S(=O)(=O)N(C)C[C@H]2Oc3cc(C#Cc4ccncc4)ccc3S(=O)(=O)N([C@@H](C)CO)C[C@H]2C)cc1` stands “inactive”; under `Cc1noc(C)c1S(=O)(=O)Nc1ccc2c(c1)C(=O)N([C@@H](C)CO)C[C@@H](C)[C@H](CN(C)S(=O)(=O)c1cccs1)O2`, “inactive”; under `CN1c2ccc(C#Cc3cccnc3)cc2[C@H]2[C@H](CCN2C(=O)C2CCCCC2)[C@@H]1CO`, “inactive”. Under `C[C@H](O)C#Cc1ccc2c(c1)O[C@H](CN(C)Cc1ccccc1)[C@@H](C)CN([C@H](C)CO)S2(=O)=O` stands “inactive”; under `C[C@H](O)C#Cc1ccc2c(c1)O[C@H](CN(C)Cc1ccc(-c3ccccc3)cc1)[C@H](C)CN([C@H](C)CO)S2(=O)=O`, “inactive”. Take `C[C@@H]1CN([C@@H](C)CO)S(=O)(=O)c2ccc(C#C[C@@H](C)O)cc2O[C@@H]1CN(C)Cc1ccccc1`: the compound was classed as inactive.

In the case of `C[C@@H](O)C#Cc1ccc2c(c1)O[C@@H](CN(C)Cc1ccncc1)[C@@H](C)CN([C@@H](C)CO)S2(=O)=O`, the compound was classed as inactive. To `C[C@@H]1CN([C@@H](C)CO)S(=O)(=O)c2ccc(C#C[C@@H](C)O)cc2O[C@@H]1CN(C)Cc1ccc(-c2ccccc2)cc1` belongs “inactive”. For `OC[C@H]1Nc2ccc(-c3cccc(F)c3)cc2[C@@H]2[C@H]1CCN2Cc1ccc(F)cc1`, the result was inactive.
